{
  "source": "the supplement of paper PMC8728848",
  "binders": {"B1": {"name": "DC-SIGN (Homo sapiens), Q9NNX6 (protein)", "chain": "QVSKVPSSISQEQSRQDAIYQNLTQLKAAVGELSEKSKLQEIYQELTQLKAAVGELPEKSKLQEIYQELTRLKAAVGELPEKSKLQEIYQELTWLKAAVGELPEKSKMQEIYQELTRLKAAVGELPEKSKQQEIYQELTRLKAAVGELPEKSKQQEIYQELTRLKAAVGELPEKSKQQEIYQELTQLKAAVERLCHPCPWEWTFFQGNCYFMSNSQRNWHDSITACKEVGAQLVVIKSAEEQNFLQLQSSRSNRFTWMGLSDLNQEGTWQWVDGSPLLPSFKQYWNRGEPNNVGEEDCAEFSGNGWNDDKCNLAKFWICKKSAASCSRDEEQFLSPAPATPNPPPA"}, "B2": {"name": "Cel5A (Clostridium thermocellum), P16218 (protein)", "chain": "AVGEKMLDDFEGVLNWGSYSGEGAKVSTKIVSGKTGNGMEVSYTGTTDGYWGTVYSLPDGDWSKWLKISFDIKSVDGSANEIRFMIAEKSINGVGDGEHWVYSITPDSSWKTIEIPFSSFRRRLDYQPPGQDMSGTLDLDNIDSIHFMYANNKSGKFVVDNIKLIGATSDPTPSIKHGDLNFDNAVNSTDLLMLKRYILKSLELGTSEQEEKFKKAADLNRDNKVDSTDLTILKRYLLKAISEIPI"}, "B3": {"name": "Cel5A (Cellvibrio mixtus), A0A266Q9Z0 (protein)", "chain": "TSVAGCSGVTAWNSTAVYTGGNEVVRNGVKYQAKWWTQGQDPVTNSSADGVWANKGQC"}, "B4": {"name": "Pul13 (Thermotoga maritima), O33840 (protein)", "chain": "ETTIVVHYHRYDGKYDGWNLWIWPVEPVSQEGKAYQFTGEDDFGKVAVVKLPMDLTKVGIIVRLNEWQAKDVAKDRFIEIKDGKAEVWILQGVEEIFYEKP"}},
  "assay_in_all_cases": "glycan array binding signal (z-score within array); higher = stronger binding",
  "conditions_in_all_cases": "glycan notation: IUPAC condensed, linker removed",
  "key": {"[1]": {"target": "Glc(a1-2)Glc(a1-2)Glc(a1-2)Glc(a1-2)Glc", "in_short": "(§1)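 From the Consortium for Functional Glycomics database, 3228 arrays were curated, keeping only those whose protein sequence was available. Binding is given as a within-array Z-score averaged across arrays sharing a protein sequence and across linkers. Negative Z-scores can be read as non-binding.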"}, "[2]": {"target": "Glc(b1-2)Glc(b1-2)Glc(b1-2)Glc(b1-2)Glc(b1-2)Glc", "in_short": "as §1"}, "Glc(a1-2)Glc": {"target": "Glc(a1-2)Glc", "in_short": "as §1"}, "[3]": {"target": "Glc(a1-6)Glc(a1-6)Glc(a1-6)Glc(a1-6)Glc(a1-6)Glc", "in_short": "as §1"}, "Glc(b1-2)Glc(b1-2)Glc": {"target": "Glc(b1-2)Glc(b1-2)Glc", "in_short": "as §1"}, "[4]": {"target": "Glc(b1-2)Glc(b1-2)Glc(b1-2)Glc(b1-2)Glc(b1-2)Glc(b1-2)Glc(b1-2)Glc(b1-2)Glc", "in_short": "as §1"}, "[5]": {"target": "Glc(b1-3)Glc(b1-3)Glc(b1-3)Glc(b1-3)Glc(b1-3)Glc(b1-3)[Glc(b1-6)]Glc(b1-3)Glc(b1-3)Glc", "in_short": "as §1"}, "[6]": {"target": "Glc(b1-4)Glc(b1-4)Glc(b1-3)Glc(b1-4)Glc(b1-4)Glc(b1-3)Glc", "in_short": "as §1"}, "Glc(b1-6)Glc(b1-6)Glc": {"target": "Glc(b1-6)Glc(b1-6)Glc", "in_short": "as §1"}, "[7]": {"target": "Man(b1-4)Man(b1-4)Man(b1-4)Man(b1-4)Man", "in_short": "as §1"}, "Glc(a1-3)Glc(a1-3)Glc": {"target": "Glc(a1-3)Glc(a1-3)Glc", "in_short": "as §1"}, "[8]": {"target": "Glc(a1-3)Glc(a1-3)Glc(a1-3)Glc(a1-3)Glc(a1-3)Glc", "in_short": "as §1"}, "Glc(b1-2)Glc": {"target": "Glc(b1-2)Glc", "in_short": "as §1"}, "[9]": {"target": "Glc(b1-3)Glc(b1-3)Glc(b1-3)Glc(b1-3)Glc(b1-3)Glc(b1-3)Glc(b1-3)Glc", "in_short": "as §1"}, "[10]": {"target": "Glc(b1-3)Glc(b1-3)[Glc(b1-6)]Glc(b1-3)Glc(b1-3)Glc(b1-3)Glc(b1-3)Glc(b1-3)Glc(b1-3)Glc", "in_short": "as §1"}, "[11]": {"target": "Glc(b1-3)[Glc(b1-6)]Glc(a1-3)Glc(b1-3)[Glc(b1-6)]Glc", "in_short": "as §1"}, "[12]": {"target": "Glc(b1-4)Glc(b1-4)Glc(b1-4)Glc(b1-3)Glc", "in_short": "as §1"}, "[13]": {"target": "Glc(b1-6)Glc(b1-6)Glc(b1-6)Glc(b1-6)Glc(b1-6)Glc(b1-6)Glc(b1-6)Glc(b1-6)Glc(b1-6)Glc(b1-6)Glc(b1-6)Glc(b1-6)Glc(b1-6)Glc(b1-6)Glc", "in_short": "as §1"}, "[14]": {"target": "Glc(a1-2)Glc(a1-2)Glc(a1-2)Glc(a1-2)Glc(a1-2)Glc(a1-2)Glc(a1-2)Glc(a1-2)Glc", "in_short": "as §1"}, "[15]": {"target": "Glc(a1-3)Glc(a1-3)Glc(a1-3)Glc(a1-3)Glc(a1-3)Glc(a1-3)Glc(a1-3)Glc(a1-3)Glc(a1-3)Glc(a1-3)Glc(a1-3)Glc", "in_short": "as §1"}, "[16]": {"target": "Glc(a1-4)Glc(a1-4)Glc(a1-4)Glc", "in_short": "as §1"}, "[17]": {"target": "Glc(a1-4)Glc(a1-4)Glc(a1-4)Glc(a1-4)Glc(a1-4)Glc", "in_short": "as §1"}, "[18]": {"target": "Glc(a1-4)Glc(a1-4)Glc(a1-4)Glc(a1-4)Glc(a1-4)Glc(a1-4)Glc(a1-4)Glc", "in_short": "as §1"}, "[19]": {"target": "Glc(a1-4)Glc(a1-4)Glc(a1-4)Glc(a1-4)Glc(a1-4)Glc(a1-4)Glc(a1-4)Glc(a1-4)Glc(a1-4)Glc(a1-4)Glc(a1-4)Glc", "in_short": "as §1"}, "[20]": {"target": "Glc(b1-3)Glc(b1-3)Glc(b1-3)Glc(b1-3)Glc(b1-3)Glc", "in_short": "as §1"}, "Glc(b1-4)Glc(b1-4)Glc": {"target": "Glc(b1-4)Glc(b1-4)Glc", "in_short": "as §1"}, "[21]": {"target": "Glc(b1-4)Glc(b1-4)Glc(b1-4)Glc(b1-4)Glc(b1-4)Glc(b1-4)Glc(b1-4)Glc(b1-4)Glc", "in_short": "as §1"}, "[22]": {"target": "Glc(b1-6)Glc(b1-6)Glc(b1-6)Glc(b1-6)Glc(b1-6)Glc(b1-6)Glc(b1-6)Glc(b1-6)Glc(b1-6)Glc", "in_short": "as §1"}},
  "note": "The sample as a whole holds a higher share of the strongest signals than the screen did.",
  "data": [
    {"binder": "B1", "values": [
      {"measurement": "glycan array binding signal (z-score)", "setting": "[1]", "value": -0.838},
      {"measurement": "glycan array binding signal (z-score)", "setting": "[2]", "value": 2.48}
    ]},
    {"binder": "B2", "values": [
      {"measurement": "glycan array binding signal (z-score)", "setting": "Glc(a1-2)Glc", "value": -0.143},
      {"measurement": "glycan array binding signal (z-score)", "setting": "[3]", "value": -0.143},
      {"measurement": "glycan array binding signal (z-score)", "setting": "Glc(b1-2)Glc(b1-2)Glc", "value": -0.143},
      {"measurement": "glycan array binding signal (z-score)", "setting": "[4]", "value": -0.143},
      {"measurement": "glycan array binding signal (z-score)", "setting": "[5]", "value": 0.047},
      {"measurement": "glycan array binding signal (z-score)", "setting": "[6]", "value": 4.62},
      {"measurement": "glycan array binding signal (z-score)", "setting": "Glc(b1-6)Glc(b1-6)Glc", "value": -0.143},
      {"measurement": "glycan array binding signal (z-score)", "setting": "[7]", "value": 0.04}
    ]},
    {"binder": "B3", "values": [
      {"measurement": "glycan array binding signal (z-score)", "setting": "Glc(a1-2)Glc", "value": -0.981},
      {"measurement": "glycan array binding signal (z-score)", "setting": "Glc(a1-3)Glc(a1-3)Glc", "value": -0.977},
      {"measurement": "glycan array binding signal (z-score)", "setting": "[8]", "value": -0.941},
      {"measurement": "glycan array binding signal (z-score)", "setting": "Glc(b1-2)Glc", "value": -0.411},
      {"measurement": "glycan array binding signal (z-score)", "setting": "[9]", "value": 2.06},
      {"measurement": "glycan array binding signal (z-score)", "setting": "[10]", "value": 2.2},
      {"measurement": "glycan array binding signal (z-score)", "setting": "[11]", "value": 2.44},
      {"measurement": "glycan array binding signal (z-score)", "setting": "[12]", "value": 1.17},
      {"measurement": "glycan array binding signal (z-score)", "setting": "[13]", "value": -0.119}
    ]},
    {"binder": "B4", "values": [
      {"measurement": "glycan array binding signal (z-score)", "setting": "[14]", "value": -0.351},
      {"measurement": "glycan array binding signal (z-score)", "setting": "[15]", "value": -0.3},
      {"measurement": "glycan array binding signal (z-score)", "setting": "[16]", "value": 2.43},
      {"measurement": "glycan array binding signal (z-score)", "setting": "[17]", "value": 3.61},
      {"measurement": "glycan array binding signal (z-score)", "setting": "[18]", "value": 4.12},
      {"measurement": "glycan array binding signal (z-score)", "setting": "[19]", "value": 3.44},
      {"measurement": "glycan array binding signal (z-score)", "setting": "[20]", "value": -0.351},
      {"measurement": "glycan array binding signal (z-score)", "setting": "[9]", "value": -0.351},
      {"measurement": "glycan array binding signal (z-score)", "setting": "Glc(b1-4)Glc(b1-4)Glc", "value": -0.351},
      {"measurement": "glycan array binding signal (z-score)", "setting": "[21]", "value": -0.351},
      {"measurement": "glycan array binding signal (z-score)", "setting": "[22]", "value": -0.351}
    ]}
  ]
}
